From PubChem BioAssay (NCATS)
“And” between values parts separate entries of the source, which are not always exact repeats. Identical values can stand only once. Records with an inconclusive call do not appear. The source made the active and inactive calls. Unless noted, calls follow the shape of the dose curve; as a rule, active = well fitted curve in the direction sought with a large enough effect; inconclusive = small, poorly fitted or top-dose-only effect, or another doubt; inactive = no such curve, though single readings can be large; an effect the other way counts as inactive or inconclusive.

Assays:
[1] = qHTS profiling for inhibitors of Plasmodium falciparum proliferation (AID 504749); also: nearly all actives have a fitted effect of over 60% in size; also: potency is read from the fitted curve at half-maximal effect;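 as to activity, negative = inhibition: 0% = DMSO vehicle and full inhibition = artemisinin control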; details: P. falciparum in erythrocytes, SYBR Green DNA, 72 h, at 28.7 µM (top of the series)
In short: (§1)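 Readout was DNA-dye fluorescence from lysed cultures, ex 485/em 535 nm. Parasitized red cells had grown 72 h with compound; data scaled between 0.29 uM artemisinin and DMSO wells and corrected using vehicle-only plates.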

3D7 = assay: as above; details: P. falciparum in erythrocytes, SYBR Green DNA, 72 h; series mostly up to 28.7 µM
In short: as §1

7G8 = assay: as above; details: P. falciparum in erythrocytes, SYBR Green DNA, 72 h; series mostly up to 28.7 µM
In short: as §1

AA1029 = assay: as above; details: P. falciparum in erythrocytes, SYBR Green DNA, 72 h; series mostly up to 28.7 µM
In short: as §1

AS120 = assay: as above; details: P. falciparum in erythrocytes, SYBR Green DNA, 72 h; series mostly up to 28.7 µM
In short: as §1

ATS189 = assay: as above; details: P. falciparum in erythrocytes, SYBR Green DNA, 72 h; series mostly up to 28.7 µM
In short: as §1

ATS95 = assay: as above; details: P. falciparum in erythrocytes, SYBR Green DNA, 72 h; series mostly up to 28.7 µM
In short: as §1

C2A = assay: as above; details: P. falciparum in erythrocytes, SYBR Green DNA, 72 h; series mostly up to 28.7 µM
In short: as §1

CP185 = assay: as above; details: P. falciparum in erythrocytes, SYBR Green DNA, 72 h; series mostly up to 28.7 µM
In short: as §1

CP191 = assay: as above; details: P. falciparum in erythrocytes, SYBR Green DNA, 72 h; series mostly up to 28.7 µM
In short: as §1

[2] = qHTS drug screen for cell cycle checkpoint inhibitors in PARPi-resistant BRCA-mutant ovarian cancer cell lines. (AID 1963452; calls by dose curve); details: PEO1/OlaR viability, CellTiter-Glo luminescence, 96 h, stronger effect = lower value
In short: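 PEO1, PEO4 and PEO1/OlaR ovarian cancer cells, 600 per well, exposed 96 h at 37C to a dilution series. Viability read by CellTiter-Glo luminescence, normalized to DMSO and empty wells; activity summarized as Z-AUC.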

[3] = KB-3-1 P-gp reporter qHTS against the NCATS DSHEA and TCM libraries (AID 1919975); details: KB-3-1 parental cells, CellTiter-Glo luminescence viability, 72 h; series mostly up to 26.1 µM; also: 0% is about no effect
In short: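 Parental KB-3-1 cells, 500 cells/well, in DMEM with 10% FBS, exposed 72 h at 37 C to compounds in concentration-response. Viability read by CellTiter-Glo luminescence after 30 min at room temperature.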

[4] = qHTS Counterscreen for compound interference against the NCATS DSHEA and TCM libraries (AID 1919978); details: firefly luciferase detection reagent interference, luminescence;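 also: compounds preincubated with 1 µM D-luciferin or buffer before detection reagent; % of control where 0% means no effect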
In short: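 Firefly luciferase detection reagent was added after compounds (19.5 nM–39.8 uM final) had been incubated 15 min at room temperature with 1 uM D-luciferin or with 100 mM phosphate buffer alone. Luminescence was read after 30 min at room temperature.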

[5] = Dual reporter qHTS for agonist of Pregnane X Receptor (hPXR) against the NCATS DSHEA and TCM libraries: Fluorescence readout (AID 1920058); details: PXR dual reporter cells; series mostly up to 40 µM; also: 0% is about no effect
In short: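 Measures viability of the PXR reporter HepG2 line by protease-substrate fluorescence (405/540 nm), taken 1 h after CellTiter-Fluor addition. Substances are tested as concentration series over a ~24 h exposure, with rifampicin as agonist control.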

[6] = molecular target: Nuclear receptor subfamily 1 group I member 2 (Homo sapiens) (UniProt O75469); assay: Dual reporter qHTS for antagonist of Pregnane X Receptor (hPXR) against the NCATS DSHEA and TCM libraries: Luminescence Readout (AID 1920060); details: hPXR dual reporter cells, luciferase luminescence, antagonist mode; series mostly up to 40 µM;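 also: HepG2 cells carrying hPXR luciferase reporter stimulated with rifampicin at 2 µM; 0% is about no effect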
Nuclear receptor subfamily 1 group I member 2 (Homo sapiens), sequence (O75469 whole entry, looked up): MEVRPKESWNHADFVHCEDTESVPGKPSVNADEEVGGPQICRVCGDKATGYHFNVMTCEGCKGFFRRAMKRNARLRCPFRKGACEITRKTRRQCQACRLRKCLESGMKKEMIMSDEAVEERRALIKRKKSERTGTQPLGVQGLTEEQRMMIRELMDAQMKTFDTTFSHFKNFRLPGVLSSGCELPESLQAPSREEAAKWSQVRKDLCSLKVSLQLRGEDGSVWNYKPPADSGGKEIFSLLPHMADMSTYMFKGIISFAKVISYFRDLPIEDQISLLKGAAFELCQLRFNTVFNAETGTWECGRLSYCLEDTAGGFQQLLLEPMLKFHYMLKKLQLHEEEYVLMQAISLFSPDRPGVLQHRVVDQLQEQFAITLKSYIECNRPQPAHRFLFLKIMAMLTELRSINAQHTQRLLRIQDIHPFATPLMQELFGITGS
In short: (§2)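 HepG2 hPXR-Luc, 2000 cells/well, charcoal-stripped FBS medium; 5 h attach; RIF 2 uM final; 24 h 37C/5% CO2; CellTiter-Fluor 1 h, fluor 405/540; ONE-Glo 30 min RT, lum.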

[7] = Dual reporter qHTS for antagonist of Pregnane X Receptor (hPXR) against the NCATS DSHEA and TCM libraries: Fluorescence Readout (AID 1920061); details: PXR dual reporter cells, antagonist mode; series mostly up to 40 µM; also: 0% is about no effect
In short: as §2

[8] = molecular target: Cytochrome P450 2C9 (Homo sapiens) (UniProt P11712); assay: qHTS for inhibitors of CYP2C9 against the NCATS DSHEA and TCM libraries (AID 1919973); details: recombinant CYP2C9 enzyme activity, luminescence; series mostly up to 34.1 µM;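 also: luminogenic pro-luciferin CYP2C9 substrate turned into luciferin with NADPH regeneration; % is scaled to controls: 0 for no effect and ±100 for the full control effect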
Cytochrome P450 2C9 (Homo sapiens), sequence (P11712 whole entry, looked up): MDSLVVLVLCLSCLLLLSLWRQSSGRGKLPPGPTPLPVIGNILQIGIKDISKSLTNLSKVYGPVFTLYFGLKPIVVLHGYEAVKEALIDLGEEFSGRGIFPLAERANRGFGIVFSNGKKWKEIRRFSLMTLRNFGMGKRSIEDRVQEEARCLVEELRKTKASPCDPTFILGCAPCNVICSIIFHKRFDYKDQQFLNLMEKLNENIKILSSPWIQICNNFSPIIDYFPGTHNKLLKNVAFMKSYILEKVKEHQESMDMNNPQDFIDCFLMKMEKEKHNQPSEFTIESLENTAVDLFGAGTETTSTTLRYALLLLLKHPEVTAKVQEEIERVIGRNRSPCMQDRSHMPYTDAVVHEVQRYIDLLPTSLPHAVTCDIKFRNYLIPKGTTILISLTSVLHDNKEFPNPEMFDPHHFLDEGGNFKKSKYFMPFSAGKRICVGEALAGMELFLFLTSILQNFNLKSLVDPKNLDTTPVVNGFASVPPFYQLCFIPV
In short: (§3)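 Light output from converted D-luciferin reports remaining CYP activity. Compounds preincubate with enzyme and substrate for 15 min; NADPH regeneration (1x final) runs the reaction for 30-45 min.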

[9] = molecular target: Cytochrome P450 1A2 (Homo sapiens) (UniProt P05177); assay: qHTS for inhibitors of CYPIA2 against the NCATS DSHEA and TCM libraries (AID 1919976); details: recombinant CYP1A2 enzyme activity, luminescence; series mostly up to 37 µM;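 also: light from luciferin formed by CYP1A2 from a pro-luciferin substrate; % is scaled to controls: 0 for no effect and ±100 for the full control effect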
Cytochrome P450 1A2 (Homo sapiens), sequence (P05177 whole entry, looked up): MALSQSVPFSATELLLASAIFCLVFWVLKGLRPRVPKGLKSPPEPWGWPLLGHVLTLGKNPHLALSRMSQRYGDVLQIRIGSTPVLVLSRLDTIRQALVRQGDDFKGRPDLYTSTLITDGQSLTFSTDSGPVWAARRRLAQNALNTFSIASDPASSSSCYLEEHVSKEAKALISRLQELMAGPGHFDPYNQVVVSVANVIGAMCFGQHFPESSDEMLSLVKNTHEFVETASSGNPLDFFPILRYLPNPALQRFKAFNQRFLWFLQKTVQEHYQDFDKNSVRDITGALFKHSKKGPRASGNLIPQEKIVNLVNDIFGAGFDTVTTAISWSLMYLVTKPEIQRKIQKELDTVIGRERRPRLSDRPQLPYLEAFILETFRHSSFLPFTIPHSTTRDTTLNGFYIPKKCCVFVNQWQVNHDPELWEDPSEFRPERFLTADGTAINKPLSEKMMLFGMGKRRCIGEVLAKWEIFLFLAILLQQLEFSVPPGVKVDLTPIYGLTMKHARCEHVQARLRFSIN
In short: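 In this quantitative HTS, inhibition of recombinant human CYP1A2 was measured as loss of luciferin-derived luminescence. Turnover ran 30-45 min at RT after NADPH regeneration solution was added.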

[10] = molecular target: Nuclear receptor subfamily 1 group I member 2 (Homo sapiens) (UniProt O75469); assay: Dual reporter qHTS for agonist of Pregnane X Receptor (hPXR) against the NCATS DSHEA and TCM libraries: Luminescence readout (AID 1920059); details: hPXR dual reporter cells, luciferase luminescence agonist; series mostly up to 40 µM; also: 0% is about no effect
In short: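 hPXR-Luc HepG2 cells, 2000/well in 5% charcoal-stripped FBS medium, attached 5 h, then exposed 24 h at 37C to compounds. Viability by CellTiter-Fluor, then luciferase luminescence with ONE-Glo.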

[11] = molecular target: Cytochrome P450 2C19 (Homo sapiens) (UniProt P33261); assay: qHTS for inhibitors of CYP2C19 against the NCATS DSHEA and TCM libraries (AID 1919974); details: CYP2C19 enzyme inhibition, luminescence qHTS; series mostly up to 34.1 µM;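 also: luminescence from luciferin released by CYP2C19 oxidation of a pro-luciferin substrate; % is scaled to controls: 0 for no effect and ±100 for the full control effect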
Cytochrome P450 2C19 (Homo sapiens), sequence (P33261 whole entry, looked up): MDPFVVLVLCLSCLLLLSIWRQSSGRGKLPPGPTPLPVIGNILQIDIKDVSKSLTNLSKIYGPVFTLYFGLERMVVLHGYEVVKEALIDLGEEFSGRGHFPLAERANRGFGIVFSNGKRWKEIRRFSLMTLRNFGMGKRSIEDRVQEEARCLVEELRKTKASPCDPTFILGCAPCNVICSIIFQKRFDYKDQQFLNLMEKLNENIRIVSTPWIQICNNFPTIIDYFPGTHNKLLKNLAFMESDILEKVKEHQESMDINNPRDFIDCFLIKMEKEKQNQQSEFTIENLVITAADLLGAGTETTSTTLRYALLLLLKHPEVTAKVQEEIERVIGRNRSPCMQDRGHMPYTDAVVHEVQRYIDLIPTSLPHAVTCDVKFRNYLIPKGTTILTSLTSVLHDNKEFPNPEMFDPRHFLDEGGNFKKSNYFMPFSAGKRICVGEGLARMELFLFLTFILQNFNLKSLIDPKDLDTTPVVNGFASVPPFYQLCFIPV
In short: as §3

[12] = measured here: PEO1 parental Z-AUC

COc1ccc(S(=O)(=O)Nc2nnc(CC(C)C)s2)cc1
inactive: activity, negative = inhibition ([1]; parasite line A) 3.77% and -5.99% | activity, negative = inhibition ([1]; parasite line B) 15.9% and -5.44% | Potency (3D7) | Potency (7G8) | Potency (AA1029) | Potency (AS120) | Potency (ATS189) | Potency (ATS95) | Potency (C2A) | Potency (CP185) | Potency (CP191)

NC(=O)c1ncn([C@@H]2O[C@H](CO)[C@@H](O)[C@H]2O)n1
-0.149: Z-AUC ([2]; measured here: PEO4 Z-AUC)
inactive: Z-AUC [2] -0.199
-0.186: Z-AUC [2, 12]

CCCCCCCCCCCCCCCCCCOCC(O)CO (configuration not stated)
inactive: activity, negative = inhibition ([1]; parasite line A) 11.2% | activity, negative = inhibition ([1]; parasite line B) 11.4% | Potency (3D7) | Potency (7G8) | Potency (AA1029) | Potency (AS120) | Potency (ATS189) | Potency (ATS95) | Potency (C2A) | Potency (CP185) | Potency (CP191)

Cn1c(=O)c2c(ncn2CC2OCCO2)n(C)c1=O
-0.316: Z-AUC [2, 12]
0.00528: Z-AUC ([2]; measured here: PEO4 Z-AUC)
inactive: Z-AUC [2] -0.883 | activity, negative = inhibition ([1]; parasite line A) -11.9% | activity, negative = inhibition ([1]; parasite line B) -9.38% | Potency (3D7) | Potency (7G8) | Potency (AA1029) | Potency (AS120) | Potency (ATS189) | Potency (ATS95) | Potency (C2A) | Potency (CP185) | Potency (CP191)

CCN(CC)CCNC(C(=O)OCCC(C)C)c1ccccc1 (configuration not stated)
inactive: activity, negative = inhibition ([1]; parasite line A) 6.18% | activity, negative = inhibition ([1]; parasite line B) 14.1% | Potency (3D7)
active: Potency (7G8) 12.6 µM

CC1=C(C/C=C(\C)CCC[C@H](C)CCC[C@H](C)CCCC(C)C)C(=O)c2ccccc2C1=O
inactive: outcome [3] | max response [4] -2.28% | outcome [5] | outcome [6] | outcome [7]

O=C1O[C@H]([C@@H](O)CO)C(O)=C1O
inactive: outcome [8] | outcome [3] | outcome [9] | max response [4] -0.0092% | outcome [5] | outcome [10] | outcome [7] | activity, negative = inhibition ([1]; parasite line A) 10.5% | activity, negative = inhibition ([1]; parasite line B) 5.51% | Potency (3D7) | Potency (7G8) | Potency (AA1029) | Potency (AS120) | Potency (ATS189) | Potency (ATS95) | Potency (C2A) | Potency (CP185) | Potency (CP191)

O=C(O)CC(O)C(=O)O (configuration not stated)
inactive: activity, negative = inhibition ([1]; parasite line A) 10.4% | activity, negative = inhibition ([1]; parasite line B) 3.5% | Potency (3D7) | Potency (7G8) | Potency (AA1029) | Potency (AS120) | Potency (ATS189) | Potency (ATS95) | Potency (C2A) | Potency (CP185) | Potency (CP191)

O=C(O)c1ccccc1O
inactive: outcome [8] | outcome [11] | outcome [3] | outcome [9] | max response [4] -0.219% | outcome [5] | outcome [10] | outcome [6] | outcome [7] | activity, negative = inhibition ([1]; parasite line A) 0.135% | activity, negative = inhibition ([1]; parasite line B) 11.3% | Potency (3D7) | Potency (7G8) | Potency (AA1029) | Potency (AS120) | Potency (ATS189) | Potency (ATS95) | Potency (C2A) | Potency (CP185) | Potency (CP191)
